# Assay results taken from PubChem BioAssay AID720485 (Milwaukee Institute for Drug Discovery, 2013).
# Some of the results follow. The source made the active and inactive calls.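 Rule for the calls: active = percent inhibition of 50% or more; inactive = the rest.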
# Test system: Hepatitis C virus NS3 helicase
# Assay: NS3h DNA-binding blockers re-examined – biochemical, fluorescence polarization, ChemBridge library, confirmation (AID 720485)
# Settings: NS3h binding to Cy5-dT15 DNA, at 100 µM, active compounds read high
row,Structure (SMILES),inhibition
1,Cc1ccc(C(=O)NCCNc2ccc([N+](=O)[O-])cc2)cc1,16.1% (inactive)
2,CCN(CC)c1ccc(NC(=O)/C(=C\c2ccccc2)NC(C)=O)cc1,23.5% (inactive)
3,N#Cc1c(N)nc2sc(C(=O)Nc3ccccc3)c(N)c2c1-c1ccco1,4.44% (inactive)
4,CCOc1ccc(C=C2C(=O)NC(=O)NC2=O)cc1Cl,16.1% (inactive)
5,COc1cc(/C(O)=C(\C#N)c2nc3ccccc3n2C)cc(OC)c1OC,7.62% (inactive)
6,Cc1ccc(C(=O)C[n+]2cc(-c3ccccc3)n3c2CCCCC3)cc1,0.212% (inactive)
7,O=C(NC(=S)Nc1ccc(-c2nc3cc(Cl)ccc3o2)cc1)c1ccco1,11.8% (inactive)
8,O=c1c2c(nc3cc(-c4cccc(F)c4)[nH]n13)CCS2,41.5% (inactive)
9,C=CCN1C(=O)/C(=C\c2cc(OC)c(O)c([N+](=O)[O-])c2)C(=O)NC1=S,37.2% (inactive)
10,COc1cc(C=C2C(=O)NC(=O)NC2=O)ccc1OCCOc1ccc([N+](=O)[O-])cc1,2.33% (inactive)
11,CC(C)(C)N1C(=O)NC(=O)C(=Cc2cccs2)C1=O,20.3% (inactive)
12,O=C1NC(=O)C(=Cc2cc([N+](=O)[O-])cc(Br)c2O)C(=O)N1,19.3% (inactive)
13,COc1ccc(N2C(=O)C=CC2=O)c([N+](=O)[O-])c1,65.8% (active)
14,CCN(CC)c1ccc(C=C2C(=O)N(C)C(=O)N(C)C2=O)c(O)c1,12.9% (inactive)
15,COc1ccc(C(=O)Oc2ccc3oc(=O)cc(C)c3c2)cc1OC,0.212% (inactive)
